Source: paper PMC6212790, “How bacterial xenogeneic silencer rok distinguishes foreign from self DNA in its resident genome”
In all, about 33,000 sequences were measured (“e-score”: median about -0.037, highest 2% from about 0.34 on). The full list was thinned out, with the highest values kept by preference.

Molecular target: T1, GST-Rok (full length) (Bacillus subtilis subsp. subtilis str. …, UniProt O34857 1-191)
T1 sequence: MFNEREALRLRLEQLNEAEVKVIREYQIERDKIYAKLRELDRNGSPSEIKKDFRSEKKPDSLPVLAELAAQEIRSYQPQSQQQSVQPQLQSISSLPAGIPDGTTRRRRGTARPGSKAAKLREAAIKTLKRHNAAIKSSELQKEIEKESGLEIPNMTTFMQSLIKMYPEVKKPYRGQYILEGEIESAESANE
Assay: protein binding microarray; Rok is a gene silencer of Bacillus subtilis; high values mean tight binding
Settings: protein: recombinant; tags: GST (pTH5325, pDEST15-Magic modified); dsDNA, one strand shown
Outline: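 Each has a 25-mer constant primer and a 35-mer variable part from a de Bruijn sequence of order 10, covering every non-palindromic 8-mer at least 32 times (palindromic 16). Preference for each 8-mer is given as a rank-based, unitless enrichment score (E-score). Its range runs from 0.5 (most favored) to −0.5 (most disfavored).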

Sequence	binding signal [E-score]
ACTGTACT	0.209
GGAATTAA	0.111
ATATATCG	0.381
TACCAGCA	0.135
AACTACCA	0.432
ATACTCTC	-0.0829
GGGGTAGA	0.011
CTATAGTA	0.365
CGAAACTC	-0.0462
CGTCGCAA	-0.166
CTACTGTA	0.343
AATTAAAC	0.0743
ACGTATAT	0.365
ACCTTCAG	-0.119
GCAGAAAC	-0.0153
GGATTGAC	-0.0238
GATGTAGC	0.0838
ACGGTACG	-0.0886
CACTATAA	0.303
ATAGTAGC	0.315
ATTCACCC	0.0731
CTTTCTTC	-0.0764
AGTTATAC	0.329
CATATAAG	0.119
CTAATCAA	0.165

Sequence	binding signal [E-score]
ATAATGTA	0.4
TAGCGTAA	0.144
ACTTGCCG	-0.0504
AAACTATA	0.396
GACTAGAA	0.15
ATATATAA	0.435
ATAAAGAA	-0.0956
CTAATTAA	0.233
CATACTAC	0.376
CCGTACAA	0.188
CATATGCA	0.117
TCTAGAAA	0.222
GAAGACTC	-0.114
CAGAACTA	0.301
ATCTACCA	0.48
ACAGCATG	0.0491
GACTTTCA	-0.125
AGGTAGTG	0.0916
GATTCACA	0.0605
GAAGAAAA	-0.0942
AGTAGATC	0.324
AGTAATCG	0.0386
CCAATCTA	0.283
ATCTAGTC	0.297
CGAACTAG	0.319

Sequence	binding signal [E-score]
AATTACTA	0.434
CATGTACA	0.317
TACTTCTA	0.36
ATTATCTG	0.284
AATGTATA	0.388
GAACTAGA	0.36
ACTAAATC	0.343
GAATTATA	0.326
TCAGGACA	-0.136
GGCATTAA	-0.00985
CGTGGAGA	0.119
TGCTAGAA	0.387
CGGTGTTC	-0.0645
CGATAGAC	0.0161
CAGTTGAG	-0.000936
CTATAAAA	0.23
ACATACTG	0.141
AAATTCTA	0.402
AGATATAC	0.238
GCATATAC	0.268
GGATGTTA	0.0229
AAATAGAA	0.368
ACTAGTCG	0.292
ATATCTAA	0.371
CCGGTCGA	-0.102

Sequence	binding signal [E-score]
AATGGGTA	0.289
GGAAACGA	-0.156
GAAGGTTA	-0.0133
GGAGTAAA	-0.112
AGTGACAT	0.101
ATTGGTAA	0.265
AATTACCC	0.215
ACATAACC	0.0404
CTAGTTTC	0.413
GAGTTGAA	0.00685
ATATGTAC	0.345
ATATATTG	0.372
CTACAGGA	-0.04
CACTTATC	0.23
GGTAGGAC	0.0568
CAATCTAG	0.285
CGCTGAGC	-0.0254
ACCAGTGC	-0.175
CGTATCGA	0.0045
ATTATAGA	0.353
CGCTCTGA	-0.0888
GTTTAGTA	0.272
TTAGCTAA	0.129
TACACATA	0.315
CTAGCGAC	-0.128

Sequence	binding signal [E-score]
CCATCTAG	-0.0113
ATACTACG	0.339
ATGGACAT	0.0858
ATATTATC	0.319
ACTATTGG	0.208
GAAGTAAA	0.237
AACTACCT	0.416
TGTAGGAA	0.0806
GCTCCGGA	-0.102
GTATAGTA	0.316
ATAGTCTA	0.0771
GTCAACAA	0.0786
TAAAACTA	0.375
ACGATATA	0.298
AAAAATAC	0.32
CGGCATGA	-0.101
ACTATTGA	0.288
AGATGTAC	0.315
AGTAGTAA	0.384
GTACCTGA	0.102
CGGCGAAG	0.0313
ATTACTGG	-0.0684
GTAACTAC	0.394
GCGACTTA	0.0295
ACAATTCT	0.149

Sequence	binding signal [E-score]
ATCTCTAG	-0.00242
CAGTGTAA	0.192
AGAAAGTC	0.121
AGACTGAA	0.0238
GAAGTTGC	0.0518
AGCGGGGA	-0.076
AATAGAGA	0.239
ATAGTATA	0.278
ACGACATG	0.136
AGGTGCCA	-0.0282
AATGTACG	0.192
ATACTAAC	0.199
ACTAAATG	0.277
GGTCTAAA	0.0268
AAAATATA	0.417
TAAATTTA	0.361
AGTAAATC	0.262
AACTAATT	0.32
AATGACCG	-0.0639
AGAAGCTA	0.0762
ACCGCACT	0.0535
GGTATTCA	-0.0162
AAACTAGT	0.459
ACAGTTAC	0.278
ACTTACTA	0.306

Sequence	binding signal [E-score]
GAACCCAA	-0.176
ACATGTAG	0.338
ACTACTGG	0.224
AGTAGAGA	0.265
AAATTCTC	0.0375
CATTTCGG	0.0631
TAGCAGCA	0.0346
TAGTAGGA	0.209
GATACTAC	0.278
ATGTAGAG	0.199
AGTAGGTG	0.174
CTGTTATA	0.308
AAATAGAC	0.0132
GATTTGTA	0.249
GTTGGTTA	0.26
GATCGAAA	-0.0281
GTAAATAA	0.234
ACTATCTC	0.128
ACCTACAG	0.0467
GCTAGTTA	0.337
GTCATATA	0.291
AGCCGTGC	-0.157
CATATGTC	-0.0495
ACTATTAG	0.244
CGTTCCAC	-0.021
